# Measured values from a collection of fitness landscapes (doi:10.1126/science.1257360).
# Over roughly 140,000 sequences, “enrichment ratio after two sorts for PhoP signalling” has its median near 0; the highest 2% begin near 11. Only a selection was taken, and the highest values are over-represented in it overall.
# B1: PhoQ; a variant is named by its letters at X, in order, P23837 (parent)
# chain: MKKLLRLFFPLSLRVRFLLATAAVVLVLSLAYGMVALIGYSVSFDKTTFRLLRGESNLFYTLAKWENNKLHVELPENIDKQSPTMTLIYDENGQLLWAQRDVPWLMKMIQPDWLKSNGFHEIEADVNDTSLLLSGDHSIQQQLQEVREDDDDAEMTHSVAVNVYPATSRMPKLTIVVVDTIPVELKSSYMVWSWFIYVLSANLLLVIPLLWVAAWWSLRPIEALAKEVRELEEHNRELLNPATTRELTSLVRNLNRLLKSERERYDKYRTTLTDLTHSLKTPLXXLQXXLRSLRSEKMSVSDAEPVMLEQISRISQQIGYYLHRASMRGGTLLSRELHPVAPLLDNLTSALNKVYQRKGVNISLDISPEISFVGEQNDFVEVMGNVLDNACKYCLEFVEISARQTDEHLYIVVEDDGPGIPLSKREVIFDRGQRVDTLRPGQGVGLAVAREITEQYEGKIVAGESMLGGARMEVIFGRQHSAPKDE
# Variants of: B1
# Experiment: enrichment ratio after two sorts for PhoP signalling (ratio (wild type AVST 3.29)); higher = more functional
# Settings: with PhoP (E. coli)
row,Variant,enrichment ratio
1,IQLL,0.329
2,EQLL,≤ 0.25
3,ADLL,9.99
4,FTLL,11.6
5,GSRL,≤ 0.25
6,AHLL,9.28
7,YYLL,≤ 0.25
8,TQLL,18.9
9,VRSK,≤ 0.25
10,LRNP,≤ 0.25
11,AMGN,1.38
12,QRDR,≤ 0.25
13,FIYI,≤ 0.25
14,ITNW,≤ 0.25
15,WLSG,≤ 0.25
16,FDMD,≤ 0.25
17,MVGW,≤ 0.25
18,DRLW,≤ 0.25
19,NILL,0.938
20,KCLL,≤ 0.25
21,WILL,≤ 0.25
22,NPLL,≤ 0.25
23,GILL,18.2
24,QCLL,2.35
25,GTLL,12.4
26,LTLL,3.06

row,Variant,enrichment ratio
1,LNLL,≤ 0.25
2,GICL,9.48
3,GCLL,18.3
4,GNLL,15.3
5,TKDY,≤ 0.25
6,KPVK,≤ 0.25
7,ICMI,≤ 0.25
8,SFHP,≤ 0.25
9,YHHD,≤ 0.25
10,AQVH,7.73
11,GEFP,≤ 0.25
12,VRNY,≤ 0.25
13,GNAL,7.59
14,YALL,10.6
15,SKLL,14
16,SKLT,4.23
17,GALL,13.8
18,GAAL,≤ 0.25
19,HILL,≤ 0.25
20,GIAL,13
21,WKIW,≤ 0.25
22,PCAY,≤ 0.25
23,QHAW,≤ 0.25
24,LSTI,≤ 0.25
25,GWLL,≤ 0.25
26,KRIA,≤ 0.25

row,Variant,enrichment ratio
1,FCYK,≤ 0.25
2,PGQT,≤ 0.25
3,QFAV,≤ 0.25
4,FDWQ,≤ 0.25
5,SGCY,10.6
6,NICR,≤ 0.25
7,AIMR,16.6
8,AHMR,≤ 0.25
9,AICR,11.2
10,AICV,15.3
11,NICI,≤ 0.25
12,WICR,≤ 0.25
13,NIWM,≤ 0.25
14,ADCV,≤ 0.25
15,WICV,≤ 0.25
16,KKMR,≤ 0.25
17,NICK,14.4
18,IVKK,≤ 0.25
19,LSQL,≤ 0.25
20,TSAF,7.11
21,PIGM,≤ 0.25
22,ADYP,≤ 0.25
23,AIGM,8.76
24,AICA,3.23
25,AILH,3.54
26,NICS,≤ 0.25

row,Variant,enrichment ratio
1,AICI,16.9
2,AIYP,12.7
3,AHYP,≤ 0.25
4,AICK,24.4
5,WICS,≤ 0.25
6,AICS,18.9
7,AIWM,≤ 0.25
8,MWPS,≤ 0.25
9,VCLF,0.991
10,LARM,≤ 0.25
11,VEST,4.04
12,APVK,≤ 0.25
13,HAAR,≤ 0.25
14,AHCE,≤ 0.25
15,AIIE,≤ 0.25
16,AICE,14.2
17,HKRT,≤ 0.25
18,NRGY,≤ 0.25
19,DMWC,≤ 0.25
20,ANAV,14.3
21,MNAS,6.24
22,MNAV,2.67
23,TNAE,≤ 0.25
24,TNAS,13.9
25,TNAT,11
26,SNAE,7.95

row,Variant,enrichment ratio
1,SQAV,6.43
2,AKAV,0.73
3,ANAE,≤ 0.25
4,SNAV,12.6
5,TNAV,27.6
6,VMEP,≤ 0.25
7,SHGD,≤ 0.25
8,NFGC,≤ 0.25
9,DFHC,≤ 0.25
10,QAAF,≤ 0.25
11,RPYT,≤ 0.25
12,ANAT,17.7
13,ANLT,4.56
14,MNAA,8.61
15,TNAA,13.7
16,ANNT,≤ 0.25
17,TNAD,≤ 0.25
18,HRYS,≤ 0.25
19,LMNM,≤ 0.25
20,NMWP,≤ 0.25
21,SAMD,≤ 0.25
22,KACQ,≤ 0.25
23,SACE,11.7
24,SACQ,13.5
25,SAPE,≤ 0.25
26,SAAM,7.53

row,Variant,enrichment ratio
1,SACI,13.7
2,SACK,0.562
3,SAQP,≤ 0.25
4,WVWC,≤ 0.25
5,YMTW,≤ 0.25
6,YYYE,≤ 0.25
7,RLRN,≤ 0.25
8,SGRV,≤ 0.25
9,NHQI,≤ 0.25
10,TQRI,≤ 0.25
11,SHQI,≤ 0.25
12,KQQI,≤ 0.25
13,TAQI,23.7
14,TKQI,17.5
15,TQQI,11.5
16,LAQI,≤ 0.25
17,PTQI,≤ 0.25
18,THQI,24.1
19,LQQI,≤ 0.25
20,TAPA,≤ 0.25
21,IYTC,≤ 0.25
22,SRID,≤ 0.25
23,LRCL,≤ 0.25
